The values that follow come from PubChem BioAssay (NCI).

The nature of assay [1]: NCI Yeast Anticancer Drug Screen. Data for the rad50 strain (AID 155).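 Also: 0% = growth of vehicle-only cultures of the same strain.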 The settings on record: S. cerevisiae rad50 strain growth inhibition, stronger effect = higher value. In short, it runs like this:
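Vehicle-treated cultures provide the reference for the growth inhibition reported for compound-exposed, repair-deficient yeast.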

Assay [2] can be described thus: NCI Yeast Anticancer Drug Screen. Data for the mec2-1 strain (AID 157). The settings on record: S. cerevisiae mec2-1 strain, stronger effect = higher value. In short, it runs like this:
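Each compound was tested on mec2-1 yeast, a strain altered in DNA damage repair or cell cycle control. Growth inhibition is reported relative to vehicle.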

The nature of assay [3]: NCI Yeast Anticancer Drug Screen. Data for the cln2 rad14 strain (AID 165).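 Also: 0% = growth equal to vehicle treated cultures.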 The settings on record: S. cerevisiae cln2 rad14 strain, stronger effect = higher value. Summed up:
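Test compounds were added to cln2 rad14 yeast cultures; inhibition of growth was then determined by comparison with vehicle treatment.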

Assay [4] is described as follows: NCI Yeast Anticancer Drug Screen. Data for the bub3 strain (AID 167). The settings on record: S. cerevisiae bub3 mutant strain, stronger effect = higher value. Summed up: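 Mutant yeast screening strain plus compound; vehicle-treated cultures serve as the 0% inhibition reference.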
Assay [5] can be described thus: NCI Yeast Anticancer Drug Screen. Data for the mlh1 rad18 strain (AID 175). The settings on record: S. cerevisiae mlh1 rad18 strain growth inhibition, stronger effect = higher value. In short, it runs like this:
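Inhibition values reflect reduced growth of mutant yeast versus vehicle-treated controls following compound exposure; the mutations affect DNA damage repair.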

Assay [6] can be described thus: NCI Yeast Anticancer Drug Screen. Data for the sgs1 mgt1 strain (AID 161).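 Also: 0% = growth of cultures given vehicle only.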 The settings on record: S. cerevisiae sgs1 mgt1 strain, stronger effect = higher value. In short, it runs like this:
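Mutant yeast exposed to compound; growth scored against vehicle-only wells.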

[7] abbreviates: at 5.0 µM (retest, dose inferred, filed as 0.5).
[8] abbreviates: at 50.0 µM (retest, dose inferred, filed as 5.0).

About 79,000 compounds went through this panel and 15% of them were active in at least one assay; those are over-represented in the sample as a whole. Unmarked numbers belong to inactive results. Calls of active or inactive are those of the source. Rule as the data show it: active = growth inhibition above about 70%; inactive = the rest.

In the case of `CCO/C=C1\C(=O)C=C(C)CC1c1ccc(OC)c(OC)c1OC` (stereo not given), the growth inhibition was 3% in assay [1] (setting [7]); 84% (active) in assay [1] (setting [8]); 53.1% in assay [1] (at 50.0 µM); 4% in assay [2] (setting [7]); 81% (active) in assay [2] (setting [8]); 38% in assay [2] (at 50.0 µM). In addition, the growth inhibition in assay [3] (setting [7]) was -5%; in assay [3] (setting [8]), 55%; in assay [3] (at 50.0 µM), 16.6%; in assay [4] (setting [7]), -8%; in assay [4] (setting [8]), 80% (active); in assay [4] (at 50.0 µM), 41.7%. In addition, the values for the growth inhibition in assay [5] (setting [7]), in assay [5] (setting [8]) and in assay [5] (at 50.0 µM) were 4%, 88% (active) and 86.7% (active), respectively.

`CC1=C(C(=O)Nc2ccccc2C)C(c2ccccc2F)C(C(=O)Nc2ccccc2C)=C(C)N1`: the growth inhibition in assay [1] (setting [7]) is 1%; in assay [1] (setting [8]), 6%; in assay [1] (at 50.0 µM), 29.6%; in assay [2] (setting [7]) it was 3%; in assay [2] (setting [8]), 8%; in assay [2] (at 50.0 µM) it was 41.9%. The growth inhibition in assay [3] (setting [7]) was -2%; in assay [3] (setting [8]) it was -6%; in assay [3] (at 50.0 µM), -23.1%; in assay [4] (setting [7]) it was 1%; in assay [4] (setting [8]), 2%; in assay [4] (at 50.0 µM) it was 20.2%. For the same compound, the growth inhibition in assay [5] (setting [7]) is 1%; in assay [5] (setting [8]), 8%; in assay [5] (at 50.0 µM), 47.7%.

For the compound `NC(=O)CCSC(=S)N1CCOCC1`, the growth inhibition was -2% in assay [1] (setting [7]); -16% in assay [1] (setting [8]); -8.55% in assay [1] (at 50.0 µM); -3% in assay [6] (setting [7]); 4% in assay [6] (setting [8]); -8.35% in assay [6] (at 50.0 µM). Besides, the growth inhibition in assay [3] (setting [7]) was 4%; in assay [3] (setting [8]), -2%; in assay [3] (at 50.0 µM), 29.1%; in assay [4] (setting [7]), 39%; in assay [4] (setting [8]) it was -5%; in assay [4] (at 50.0 µM), -1.85%. For the same compound, the values for the growth inhibition in assay [5] (setting [7]), in assay [5] (setting [8]) and in assay [5] (at 50.0 µM) were 1%, 2% and -17.4%, respectively.

Turning to `CCOC(=O)c1cc(C)c(O)c(C(=O)OCC)c1`, the growth inhibition is -9% in assay [1] (setting [7]); 4% in assay [1] (setting [8]); -0.45% in assay [1] (at 50.0 µM); 1% in assay [6] (setting [7]); 22% in assay [6] (setting [8]); 0.65% in assay [6] (at 50.0 µM). In addition, the growth inhibition in assay [3] (setting [7]) is 26%; in assay [3] (setting [8]), 31%; in assay [3] (at 50.0 µM), 6.8%; in assay [4] (setting [7]), 13%; in assay [4] (setting [8]) it was 27%; in assay [4] (at 50.0 µM), 52.4%. Also, the growth inhibition was -28% in assay [5] (setting [7]), -9% in assay [5] (setting [8]) and -10.8% in assay [5] (at 50.0 µM).

`COc1ccc2nc3cc(Cl)ccc3c(NCCC[N+](C)(C)CCCCCCCCCCCCCCCC[N+](C)(C)CCCNc3c4ccc(Cl)cc4nc4ccc(OC)cc34)c2c1`: the growth inhibition in assay [1] (setting [7]) is 85% (active); in assay [1] (setting [8]), 99% (active); in assay [1] (at 50.0 µM) it was 49.2%; in assay [2] (setting [7]), 76% (active); in assay [2] (setting [8]) it was 99% (active); in assay [2] (at 50.0 µM), 43.6%. Also, the growth inhibition was 76% (active) in assay [3] (setting [7]); 98% (active) in assay [3] (setting [8]); 76.6% (active) in assay [3] (at 50.0 µM); 85% (active) in assay [4] (setting [7]); 99% (active) in assay [4] (setting [8]); 47.2% in assay [4] (at 50.0 µM). Moreover, the growth inhibition in assay [5] (setting [7]) was 92% (active); in assay [5] (setting [8]), 99% (active); in assay [5] (at 50.0 µM) it was 97.8% (active).

`CCCCCCCCCCCCCCC(O)C(=O)O` (stereo not given): the growth inhibition in assay [2] (setting [7]) was -2%; in assay [2] (setting [8]) it was -31%; in assay [2] (at 50.0 µM), 88.1% (active); in assay [6] (setting [7]), -7%; in assay [6] (setting [8]), -33%; in assay [6] (at 50.0 µM), 33%. Besides, the growth inhibition is -1% in assay [3] (setting [7]); -42% in assay [3] (setting [8]); 11.4% in assay [3] (at 50.0 µM); -1% in assay [4] (setting [7]); -28% in assay [4] (setting [8]); 96.4% (active) in assay [4] (at 50.0 µM). In addition, the growth inhibition is -2% in assay [5] (setting [7]), -27% in assay [5] (setting [8]) and 73.5% (active) in assay [5] (at 50.0 µM).
